From PubChem BioAssay (NCI)
Compounds without any hit were thinned out: in the full panel of roughly 83,000, 20% have a hit.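 Note: values are percent growth. 100 is the growth of untreated cells, values between 100 and 0 indicate rising inhibition; between -100 and 0 indicates cell death.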 Values without a mark were called inactive. Activity calls are given as the source filed them.

These compounds were tested on U251 CNS (assay: NCI-60 one-dose screen, 48 h (100 = growth as untreated, 0 = no growth, -100 = all killed)). Conditions: 10 µM unless noted.
Method: Growth inhibition of the U251 human tumor cell line is measured as a screen for anti-cancer activity. Cells are grown in 96 well plates and exposed to the test compound for 48 hours. Compounds are tested at a single concentration, which is 10^-5 M for most compounds. The reported endpoint is percent growth (GI% or GIPRCNT), where numbers from 0 - 100% represent growth inhibition, and numbers from -100% - 0 represent cell death. For example, a value of 40 represents 60% growth inhibition. A value of 0 means no net growth occurred over the course of the experiment. A value of -40 indicates 40% of cells at the beginning of the experiment died by the end of the experiment. A value of -100 means all cells are dead at the end of the experiment.
NCI-60 Human Tumor Cell Lines Screen was performed using the standard one-dose NCI protocol, which is described in more detail at https://dtp.cancer.gov/discovery_development/nci-60/default.htm.
Compounds with GIPRCNT values below 10 were considered active. Activity score was based on GIPRCNT using the following formula: […]
Score is 0 for GIPRCNT values of 100 or above, 50 for GIPRCNT values of 0, and 100 for GIPRCNT values of -100.
`O=C(COc1cccc(/C=C2/Oc3ccccc3C2=O)c1)Nc1nccs1` showed a growth of 89.4%.
Compound `O=C1C=CC(=O)N1c1ccc(Cc2ccc(N3C(=O)C=CC3=O)cc2)cc1` has a growth of 96.8%.
Compound `O=C1CC(c2nc3ccccc3[nH]2)CN1C1CCCCC1` (stereo not given) has a growth of 99.7%.
With `C(=N\Nc1nnn(Cc2ccccc2)n1)/c1ccccc1` the growth was 31.7%.
In the case of `c1ccc(-c2nc(N3CCOCC3)c3c4c(sc3n2)CCCCC4)nc1`, the growth is reported as 59.9%.
For `O=C1/C(=C/c2ccccc2)CN(CCC(=O)N2C/C(=C\c3ccccc3)C(=O)/C(=C/c3ccccc3)C2)C/C1=C\c1ccccc1`, the growth was 8.91% (active).
Compound `Cc1ccc(S(=O)(=O)n2cc(-c3csc(-c4cn(C)c5ncccc45)n3)c3ccccc32)cc1` has a growth of 51.9%.
Work on `C=CCSc1nnc(-c2ccc(C(C)(C)C)cc2)n1-c1cccc(C(F)(F)F)c1` yielded a growth of 32.6%.
Work on `C=C1CC[C@@H]2[C@](C)(COC(C)=O)[C@H](OC(C)=O)CC[C@@]2(C)[C@@H]1CC(Nc1ccc(S(=O)(=O)Nc2nc(C)cc(C)n2)cc1)C1=CCOC1=O` (stereo not given in full) yielded a growth of 48.2%.
In the case of `CC/C=C\C[C@H](O)C/C=C1/C(=O)C=C[C@@H]1C/C=C\CCCC(N)=O`, the growth is reported as 0.507% (active).
With `CC(=O)Oc1ccc(Nc2c3ccccc3nc3ccccc23)cc1` the growth was 8.7% (active).
With `COc1cc(OC)c(/C=C/S(=O)(=O)Cc2ccc(OC)c(N)n2)c(OC)c1` the growth was 8.02% (active).
`C=C1C(=O)O[C@H]2[C@H]1CC/C(Cn1cc(Cn3ccc4ccccc43)nn1)=C\CC[C@@]1(C)O[C@@H]21` gave a growth of 48.7%.
Compound `Nc1c(C(=O)Nc2ccccc2Cl)sc2nc3c(cc12)CCCCCC3` has a growth of 42%.
In the case of `CC1(C)CC(=O)C(c2c(-c3ccccc3)[nH]c3[nH]c(=S)[nH]c(=O)c23)=C(O)C1`, the growth is reported as 105%.
`CC(=O)C1=C(O)C=C2Oc3c(C(=O)/C=C/c4ccccc4)c(O)c(C)c(O)c3[C@]2(C)C1=O` was tested, and the growth was 7.84% (active).
In the case of `CC(=O)N1CC(Nc2ccc(OC(F)(F)F)cc2)=CC1=O`, the growth is reported as 28.6%.
`CCOC(=O)c1cnc2cc(Cl)c(F)cc2c1Nc1cccc(NS(C)(=O)=O)c1` was tested, and the growth was 106%.
Work on `Nc1nc2ccc(-c3nc4ccc5[nH]ncc5c4c4c3CCC4)cc2s1` yielded a growth of 33.9%.
`CCCCCn1cnc2c(=S)nc[nH]c21` was tested, and the growth was 110%.
In the case of `O=C1CC(c2nc3ccccc3s2)CN1C1CCCCC1` (stereo not given), the growth is reported as 94.5%.
Work on `CCCCOc1ccc(NC(=O)n2nc(NC(C)=O)c3cc(NC(C)=O)ccc32)cc1` yielded a growth of 96.2%.
In the case of `COc1ccc(C2CC(=O)Nc3c2c(C)nn3-c2nc3ccccc3[nH]2)cc1` (stereo not given), the growth is reported as 103%.
For `COc1cc2nc3cc([N+](=O)[O-])ccc3c(NCCCNCC(C)(C)O)c2cc1OC`, the growth was -68.9% (active).
Compound `C=C1CC2(OC1=O)C(=O)N(CCCCCCCCCCCCN1C(=O)C3(CC(=C)C(=O)O3)c3ccccc31)c1ccccc12` (stereo not given) has a growth of 74.3%.
`CCN(C(=O)CN1CCN(c2cc3c(cc2F)c(=O)c(C(=O)O)cn3C2CC2)CC1)c1nc(-c2ccc(OC)cc2)cs1` was tested, and the growth was 14.1%.
For `Cc1cc2c(cc1C)NC1=C(N2)OC(c2c3ccccc3cc3ccccc23)C1=O` (stereo not given), the growth was -8.89% (active).
For `O=C(CN1CCOCC1)Nc1ccc(Cn2nnc3c2C(=O)c2nnn(Cc4ccc(NC(=O)CN5CCOCC5)cc4)c2C3=O)cc1`, the growth was -92.1% (active).
`COc1ccc(-c2c3c(nc4n[nH]c(-c5ccc(Cl)cc5)c24)-c2ccccc2C(=O)C3=O)cc1` was tested, and the growth was -40.2% (active).
For `CCOC(=O)C(C#N)C1CCCCC1` (stereo not given), the growth was 93.8%.
`O=C(/C=C/c1ccc(Cl)cc1)/C=C/c1cc2ccccc2[nH]c1=O` gave a growth of 11.7%.
For `O=c1ccc2cc3ccccc3cc2[nH]1`, the growth was 95.5%.
`COc1ccc(-c2cnoc2-c2cc(OC)c3c(c2)OCCO3)cc1` was tested, and the growth was -17% (active).
`CSc1nc(NCCCNc2ccnc3cc(Cl)ccc23)cc(-c2ccccc2)n1` showed a growth of 53.3%.
Work on `c1ccc2c(Nc3cccc4ccccc34)cccc2c1` yielded a growth of 32.1%.
In the case of `COc1cnc2c(c1)C(=O)c1c-2n(CCCBr)c(=O)c2cc([N+](=O)[O-])ccc12`, the growth is reported as -22.4% (active).
Compound `COc1ccc(-n2cc(-c3ccccc3)c3c(SCC(=O)N/N=C/c4ccc([N+](=O)[O-])cc4)ncnc32)cc1` has a growth of 104%.
With `Oc1ccc2c(=S)cc(-c3ccc(Br)cc3)oc2c1O` the growth was -7.83% (active).
With `COc1ccc(-c2csc(NC(=O)CN3CCN(c4cc5c(cc4F)c(=O)c(C(=O)O)cn5C4CC4)CC3)n2)cc1` the growth was 7.92% (active).
`O=C1c2cc3c(cc2-c2c1c1cc(Cl)c(Cl)cc1c(=O)n2CCCn1ccnc1)OCO3` was tested, and the growth was -9.41% (active).
